From PubChem BioAssay (NCATS)
Results filed as inconclusive are left out. Active and inactive are the calls of the source. Unless noted, calls follow the shape of the dose curve; as a rule, active = well fitted curve in the direction sought with a large enough effect; inconclusive = small, poorly fitted or top-dose-only effect, or another doubt; inactive = no such curve, though single readings can be large; an effect the other way counts as inactive or inconclusive.

How the values were obtained:
[1] = molecular target: Lysosomal acid glucosylceramidase (Homo sapiens) (UniProt P04062); assay: Glucocerebrosidase-p2 (AID 348; in the data active = potency below about 10 µM; also: potency is read from the fitted curve at half-maximal effect); conditions: purified GBA, blue fluorogenic substrate, 40 min
How it was run: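 Normal human glucocerebrosidase (0.2 nM) with blue fluorogenic substrate (80 uM final) in citrate/phosphate pH 5.9 with 10mM sodium taurocholate, 0.01% tween-20; 40 min RT, NaOH/glycine stop; fluorescence Ex 365/Em 440; AC50 from a titration from 0.6 nM upwards.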

[2] = molecular target: Cytochrome P450 1A2 (Homo sapiens) (UniProt P05177); assay: p450-cyp1a2 (AID 410; calls by dose curve; also: potency is read from the fitted curve at half-maximal effect); conditions: recombinant CYP1A2, luciferin-ME demethylation, luminescence; series mostly up to 57 µM
How it was run: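 Luminescent demethylation readout: Luciferin-ME (100uM, equal to Km) turned over by 20nM CYP1A2 for 60 min at room temperature after NADPH regeneration addition, following 10 min compound preincubation. Normalization used 57 uM furafylline as full inhibition.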

[3] = NFAT Signaling Pathway (AID 444; active = well fitted curve in either direction with a large enough effect, not every such curve was filed as active;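 also: carbachol stimulus at about its EC50 of 1 µM final; % is scaled to controls: 0 for no effect and ±100 for the full control effect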); conditions: Jurkat NFAT-bla M1, carbachol, beta-lactamase ratio, 5 h; at 7.69 µM (top of the series) unless noted
How it was run: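 Read-out: CCF4 FRET ratio (460 nm/530 nm) after 1 h RT dye loading, used for %activity and AC50 from titration series. Cells: Jurkat NFAT-β-lactamase/M1 line, treated with compound plus 1 uM carbachol for 5 h, 37 °C.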

[4] = molecular target: Glucocorticoid receptor (Homo sapiens) (UniProt P04150); assay: GR-GFP Redistribution (AID 450;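 active = compounds whose dose series gives a full or clear partial fitted curve of increased nuclear translocation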; also: potency is read from the fitted curve at half-maximal effect); conditions: U2OS GR-GFP nuclear translocation, laser cytometry, 2 h
[5] = molecular target: Glucocorticoid receptor (Homo sapiens) (UniProt P04150); assay: GR-EFC Redistribution (AID 451; calls by dose curve; also: potency is read from the fitted curve at half-maximal effect); conditions: CHO-K1 GR-EFC translocation, beta-gal luminescence, 2 h
How it was run: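 Translocation of GR-ED fusion to nuclear EA restores b-gal, read by luminescence after 1 h room-temperature detection. Engineered CHO-K1 biosensor cells, 1,000/well, exposed 2 h at 37 C to titrations up to 46 uM final.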

[6] = molecular target: 3',5'-cyclic-AMP phosphodiesterase 4B (Homo sapiens) (UniProt Q07343); assay: qHTS Assay for Inhibitors of PDE-IV (AID 607; active = well fitted activation curve with a large enough effect in the main read-out, with a control signal flat, not every such curve was filed as active; also: % of control where 0% means no effect); conditions: HEK293 ACTOne CNG channel cells, membrane potential fluorescence; series mostly up to 22.9 µM
How it was run: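 HEK293 ACTOne cells with CNG channel (1000/well), endogenous PDE4; membrane potential dye, compounds up to 22.9 uM final. Fluorescence Ex 535/Em 590; RO 20-1724 (100 uM final) as reference.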

[7] = molecular target: Cytochrome P450 3A4 (Homo sapiens) (UniProt P08684); assay: qHTS Assay for Inhibitors and Substrates of Cytochrome P450 3A4 (AID 884); conditions: recombinant CYP3A4, Luciferin-PPXE luminescence; series mostly up to 57.1 µM; also: potency is read from the fitted curve at half-maximal effect; nearly all actives have a fitted effect of over 50% in size
How it was run: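 Luminescent readout of luciferin produced by CYP3A4 (20 nM) dealkylation of Luciferin-PPXE, 25 uM (its KM). NADPH-driven reaction ran 60 min at RT after 10 min compound preincubation; data scaled to 57 uM ketoconazole as 100% inhibition.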

[8] = molecular target: Cytochrome P450 3A4 (Homo sapiens) (UniProt P08684); assay: qHTS Assay for Activators of Cytochrome P450 3A4 (AID 885); conditions: recombinant CYP3A4, Luciferin-PPXE luminescence, 60 min; series mostly up to 57.1 µM; also: nearly all actives have a fitted effect of over 65% in size
How it was run: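 Human CYP3A4 dealkylates Luciferin-PPXE to luciferin, which luciferase detection converts to light. Substrate was at its KM (25uM), buffer 200mM KPO4, reaction 60 min at RT.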

[9] = molecular target: Cytochrome P450 2D6 (Homo sapiens) (UniProt P10635); assay: qHTS Assay for Inhibitors and Substrates of Cytochrome P450 2D6 (AID 891); conditions: recombinant CYP2D6, luciferin-ME EGE luminescence; series mostly up to 57.1 µM; also: potency is read from the fitted curve at half-maximal effect; nearly all actives have a fitted effect of over 60% in size
How it was run: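 Luminescent read-out of luciferin formed by 5 nM human CYP2D6 demethylating 30 uM Luciferin-ME EGE (Km level) over 60 min at room temperature after NADPH regeneration addition. Data normalized to full inhibition by 1.43 uM quinidine.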

[10] = molecular target: Cytochrome P450 2C19 (Homo sapiens) (UniProt P33261); assay: qHTS Assay for Inhibitors and Substrates of Cytochrome P450 2C19 (AID 899); conditions: recombinant CYP2C19, luciferin-H EGE luminescence; series mostly up to 57.1 µM; also: potency is read from the fitted curve at half-maximal effect; nearly all actives have a fitted effect of over 60% in size
How it was run: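 5nM enzyme + 10uM Luciferin-H EGE (=KM), 50mM KPO4; cpd pin-transferred, 10 min 37C; NADPH regen, 60 min 37C; stopped w/ luciferin detection reagent, 20 min; luminescence. Normalized to 57uM ketoconazole (AC100).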

[11] = qHTS Assay for Lipid Storage Modulators (AID 1519; calls by dose curve); conditions: Drosophila S3 cells, BODIPY lipid droplet/cell ratio, laser cytometry, cells loaded with oleic acid; for activity change, negative = inhibition: at 57.5 µM (top of the series)
How it was run: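 Cells seeded at 5,000 per well were treated with compounds over a concentration series and loaded with oleic acid (400 uM, as added). Lipid droplet fluorescence (488 nm excitation, 500-530 nm channel) was read by laser-scanning cytometry and normalized to 20 uM Triacsin C.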

[12] = molecular target: Dual specificity protein kinase CLK4 (Homo sapiens) (UniProt Q9HAZ1); assay: qHTS Assay for Inhibitors of CDC-like Kinase 4 (Kinase-Glo Assay) (AID 1770); conditions: recombinant Clk4, Kinase-Glo ATP depletion luminescence; series mostly up to 66.7 µM; also: nearly all actives have a fitted effect of over 65% in size; also: potency is read from the fitted curve at half-maximal effect
How it was run: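 Substrate mix (RS peptide 100 uM, ATP 1 uM) dispensed, compound pinned in, then Clk4 added to 25 nM final. Incubated 4.5 h at RT; Kinase-Glo reagent added, luminescence read after 5 min.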

[13] = molecular target: Dual specificity protein kinase CLK4 (Homo sapiens) (UniProt Q9HAZ1); assay: qHTS Assay for Inhibitors of CDC-like Kinase 4 (ADP-Glo Assay) (AID 1771); conditions: recombinant CLK4, ADP-Glo luminescence; series mostly up to 80 µM; also: nearly all actives have a fitted effect of over 70% in size; also: potency is read from the fitted curve at half-maximal effect
How it was run: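 ADP production was read by ADP-Glo luminescence after residual ATP depletion, following 1 h room-temperature reaction of 25 nM Clk4, 1 uM ATP and 100 uM RS peptide with MgCl2, EGTA, DTT and Triton X-100.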

[14] = molecular target: Ubiquitin carboxyl-terminal hydrolase 1 (Homo sapiens) (UniProt O94782); assay: Inhibitors of USP1/UAF1: Pilot qHTS (AID 504865); conditions: purified USP1/UAF1, Ub-rhodamine cleavage fluorescence; series mostly up to 54.9 µM;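 also: rhodamine fluorescence freed from ubiquitin-rhodamine substrate followed over time; top concentration of the series differs between compounds; % is scaled to controls: 0 for no effect and ±100 for the full control effect; nearly all actives have a fitted effect of over 35% in size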
How it was run: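 In 50mM HEPES pH 7.8 containing 0.5mM EDTA, 1mM TCEP, 0.1 mg/ml BSA and 0.01% Tween-20, 1nM USP1/UAF1 is exposed to compound for 15 min, then Ub-Rho (150nM final) is added and fluorescence is read over time.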

[15] = AP1 Signaling Pathway (AID 357; active = well fitted curve in either direction with a large enough effect, not every such curve was filed as active;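 also: ME-180 reporter cells stimulated with EGF at its EC50 level; % is scaled to controls: 0 for no effect and ±100 for the full control effect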); conditions: ME-180 AP-1-bla reporter, EGF-induced, beta-lactamase ratio, 5 h; at 7.69 µM (top of the series) unless noted
How it was run: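 Read-out was the 460nm/530nm emission ratio (excitation 405nm) after CCF4 loading for 2.5 hours at room temperature. Cells carried an AP-1-driven beta-lactamase reporter, were stimulated with EC50 EGF plus compound for 5 hours, and AC50 values came from titrations.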

[16] = Stat Signaling Pathway (AID 446; active = well fitted curve in either direction with a large enough effect, not every such curve was filed as active;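 also: ME-180 cervical cancer cells given 40 pM IL-6 alongside compound; SIE-controlled beta-lactamase reporter measured as 460/530 nm FRET emission ratio; % is scaled to controls: 0 for no effect and ±100 for the full control effect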); conditions: ME-180 (cervical carcinoma) SIE beta-lactamase reporter, IL-6 stimulated, 5 h; at 7.69 µM (top of the series) unless noted
How it was run: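 Normalization used AC90 stimulation (300 pM IL-6) and AC90 inhibition (125 nM pan-JAK inhibitor at 40 pM IL-6). The underlying signal is SIE-driven beta-lactamase in ME-180 cells after 5 h IL-6 exposure with compound.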

[17] = molecular target: Mitogen-activated protein kinase 10 (Mus musculus) (UniProt Q61831); assay: JNK3 AlphaScreen Assay (AID 530; active = well fitted curve in either direction with a large enough effect, not every such curve was filed as active;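 also: kinase came from lysate of stimulated human HepG2 cells; signal reports phosphorylation of biotinylated GST-cJun 1-79 at Ser73 with 10 µM ATP; % is scaled to controls: 0 for no effect and ±100 for the full control effect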); conditions: JNK3 lysate, c-Jun phosphorylation; series mostly up to 57.1 µM
How it was run: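 qHTS titrations with 15 min compound pre-incubation before adding ATP (10 uM final). Read-out: AlphaScreen of Ser73-phosphorylated biotin-GST-cJun using HepG2 lysate JNK3 activated by IL-1β and TNFα.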

[18] = molecular target: Dual specificity protein kinase CLK4 (Homo sapiens) (UniProt Q9HAZ1); assay: qHTS Assay for Inhibitors of CDC-like Kinase 4 (ADP-FP Assay) (AID 1795); conditions: Transcreener ADP fluorescence polarization; series mostly up to 50 µM;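 also: recombinant human CLK4 phosphorylating RS repeat peptide at 1 µM ATP; % is scaled to controls: 0 for no effect and ±100 for the full control effect; nearly all actives have a fitted effect of over 60% in size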
How it was run: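 Clk4 6.25 nM; RS peptide 100 uM; ATP 1 uM; 25 mM Tris pH 7.5, 10 mM MgCl2; 1 h reaction. ADP detected via antibody/orange tracer FP displacement; TG003 positive control.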

[19] = measured here: cell count channel max response
[20] = measured here: lipid channel max response

Lysosomal acid glucosylceramidase (Homo sapiens), sequence (P04062 whole entry, looked up): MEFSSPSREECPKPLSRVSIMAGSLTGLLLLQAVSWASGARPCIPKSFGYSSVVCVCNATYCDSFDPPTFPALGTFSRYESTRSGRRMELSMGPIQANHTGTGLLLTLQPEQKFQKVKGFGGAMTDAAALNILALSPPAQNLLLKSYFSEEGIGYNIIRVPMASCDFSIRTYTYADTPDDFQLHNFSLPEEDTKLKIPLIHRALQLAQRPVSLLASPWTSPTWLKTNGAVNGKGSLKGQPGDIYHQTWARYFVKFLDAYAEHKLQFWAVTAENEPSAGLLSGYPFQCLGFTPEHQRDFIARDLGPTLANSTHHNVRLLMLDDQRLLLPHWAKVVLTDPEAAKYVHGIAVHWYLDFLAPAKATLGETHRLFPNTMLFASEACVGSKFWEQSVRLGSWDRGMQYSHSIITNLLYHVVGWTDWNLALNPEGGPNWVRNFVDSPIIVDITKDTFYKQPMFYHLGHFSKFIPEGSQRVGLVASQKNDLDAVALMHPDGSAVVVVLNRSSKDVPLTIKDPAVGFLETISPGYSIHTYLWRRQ
Cytochrome P450 1A2 (Homo sapiens), sequence (P05177 whole entry, looked up): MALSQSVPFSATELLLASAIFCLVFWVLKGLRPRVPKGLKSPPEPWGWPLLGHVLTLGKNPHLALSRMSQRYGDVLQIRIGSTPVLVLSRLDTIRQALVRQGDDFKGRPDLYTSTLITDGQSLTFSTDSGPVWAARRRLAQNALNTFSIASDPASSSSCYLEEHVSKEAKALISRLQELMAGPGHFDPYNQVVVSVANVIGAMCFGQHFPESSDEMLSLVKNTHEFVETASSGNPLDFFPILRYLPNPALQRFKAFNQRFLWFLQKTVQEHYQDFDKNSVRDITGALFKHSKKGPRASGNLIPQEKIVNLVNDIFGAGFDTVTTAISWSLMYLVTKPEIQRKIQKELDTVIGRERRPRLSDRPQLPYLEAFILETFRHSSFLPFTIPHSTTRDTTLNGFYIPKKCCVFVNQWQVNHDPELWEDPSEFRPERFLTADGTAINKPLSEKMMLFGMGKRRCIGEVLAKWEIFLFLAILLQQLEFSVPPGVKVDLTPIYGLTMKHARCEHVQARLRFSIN
Ubiquitin carboxyl-terminal hydrolase 1 (Homo sapiens), sequence (O94782 whole entry, looked up): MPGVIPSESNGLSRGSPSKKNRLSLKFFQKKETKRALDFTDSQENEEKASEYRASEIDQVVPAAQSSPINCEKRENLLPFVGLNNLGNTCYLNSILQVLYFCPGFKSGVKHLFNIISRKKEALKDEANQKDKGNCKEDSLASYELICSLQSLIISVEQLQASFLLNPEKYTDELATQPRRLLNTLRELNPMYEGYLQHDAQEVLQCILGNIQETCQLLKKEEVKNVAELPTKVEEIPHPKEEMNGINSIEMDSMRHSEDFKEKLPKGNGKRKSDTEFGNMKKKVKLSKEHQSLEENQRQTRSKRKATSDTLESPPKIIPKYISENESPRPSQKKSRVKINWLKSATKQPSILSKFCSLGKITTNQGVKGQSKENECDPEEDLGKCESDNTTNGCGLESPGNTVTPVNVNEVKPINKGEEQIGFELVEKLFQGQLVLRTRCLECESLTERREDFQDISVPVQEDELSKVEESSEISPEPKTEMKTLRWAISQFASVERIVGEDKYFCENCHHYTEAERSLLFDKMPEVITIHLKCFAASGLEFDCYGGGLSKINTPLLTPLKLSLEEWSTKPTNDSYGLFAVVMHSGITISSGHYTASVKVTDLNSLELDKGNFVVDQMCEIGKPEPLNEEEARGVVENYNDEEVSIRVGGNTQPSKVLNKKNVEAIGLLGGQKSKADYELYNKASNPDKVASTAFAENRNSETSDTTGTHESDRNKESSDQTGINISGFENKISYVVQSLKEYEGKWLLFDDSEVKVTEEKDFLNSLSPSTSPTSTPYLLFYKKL
Cytochrome P450 3A4 (Homo sapiens), sequence (P08684 whole entry, looked up): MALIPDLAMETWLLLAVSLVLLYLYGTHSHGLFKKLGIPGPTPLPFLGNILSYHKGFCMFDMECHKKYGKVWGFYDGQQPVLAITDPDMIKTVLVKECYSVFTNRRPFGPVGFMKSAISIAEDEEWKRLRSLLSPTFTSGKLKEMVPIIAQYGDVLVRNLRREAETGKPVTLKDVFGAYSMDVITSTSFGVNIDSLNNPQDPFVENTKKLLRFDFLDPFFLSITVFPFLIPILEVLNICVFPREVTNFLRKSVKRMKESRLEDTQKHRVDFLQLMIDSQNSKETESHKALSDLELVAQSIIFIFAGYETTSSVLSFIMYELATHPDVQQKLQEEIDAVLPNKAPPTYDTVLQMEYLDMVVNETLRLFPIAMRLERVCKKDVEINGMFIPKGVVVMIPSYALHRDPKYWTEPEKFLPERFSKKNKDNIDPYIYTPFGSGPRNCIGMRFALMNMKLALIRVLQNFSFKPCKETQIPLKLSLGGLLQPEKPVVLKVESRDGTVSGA
Dual specificity protein kinase CLK4 (Homo sapiens), sequence (Q9HAZ1 whole entry, looked up): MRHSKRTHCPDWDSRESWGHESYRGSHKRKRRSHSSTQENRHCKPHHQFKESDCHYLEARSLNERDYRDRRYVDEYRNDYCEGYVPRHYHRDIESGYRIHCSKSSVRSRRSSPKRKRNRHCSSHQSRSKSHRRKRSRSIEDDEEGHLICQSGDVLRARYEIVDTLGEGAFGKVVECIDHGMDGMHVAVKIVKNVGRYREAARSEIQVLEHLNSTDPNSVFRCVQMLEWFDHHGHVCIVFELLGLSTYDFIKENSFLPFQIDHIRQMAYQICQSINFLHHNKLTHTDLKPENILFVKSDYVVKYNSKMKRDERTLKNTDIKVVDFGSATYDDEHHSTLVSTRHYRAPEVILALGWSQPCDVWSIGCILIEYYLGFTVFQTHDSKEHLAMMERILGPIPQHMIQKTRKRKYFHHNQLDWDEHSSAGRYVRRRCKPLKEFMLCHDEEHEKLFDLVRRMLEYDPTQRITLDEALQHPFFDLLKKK
Glucocorticoid receptor (Homo sapiens), sequence (P04150 whole entry, looked up, the tested form may be a part): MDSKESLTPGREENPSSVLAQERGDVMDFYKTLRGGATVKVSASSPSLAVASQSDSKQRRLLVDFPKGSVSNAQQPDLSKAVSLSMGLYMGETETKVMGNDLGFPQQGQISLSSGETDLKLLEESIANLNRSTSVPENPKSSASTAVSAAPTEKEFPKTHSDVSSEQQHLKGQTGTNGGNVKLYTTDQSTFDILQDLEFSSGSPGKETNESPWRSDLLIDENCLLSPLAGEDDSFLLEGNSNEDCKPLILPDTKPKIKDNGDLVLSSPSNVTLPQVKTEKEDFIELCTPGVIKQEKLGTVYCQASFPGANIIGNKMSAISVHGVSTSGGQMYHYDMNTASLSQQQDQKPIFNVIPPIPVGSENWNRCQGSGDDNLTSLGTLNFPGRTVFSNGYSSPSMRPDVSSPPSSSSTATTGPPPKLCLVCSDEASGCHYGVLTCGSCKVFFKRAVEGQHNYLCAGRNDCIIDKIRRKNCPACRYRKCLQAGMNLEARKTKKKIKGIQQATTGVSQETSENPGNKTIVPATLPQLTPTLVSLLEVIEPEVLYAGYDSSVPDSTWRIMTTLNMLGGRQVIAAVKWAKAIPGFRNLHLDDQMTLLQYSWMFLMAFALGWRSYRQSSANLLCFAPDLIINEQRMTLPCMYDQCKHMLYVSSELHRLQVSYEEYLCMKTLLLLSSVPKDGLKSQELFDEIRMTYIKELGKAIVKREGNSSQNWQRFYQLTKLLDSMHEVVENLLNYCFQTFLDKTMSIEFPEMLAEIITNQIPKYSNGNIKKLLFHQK
3',5'-cyclic-AMP phosphodiesterase 4B (Homo sapiens), sequence (Q07343 whole entry, looked up): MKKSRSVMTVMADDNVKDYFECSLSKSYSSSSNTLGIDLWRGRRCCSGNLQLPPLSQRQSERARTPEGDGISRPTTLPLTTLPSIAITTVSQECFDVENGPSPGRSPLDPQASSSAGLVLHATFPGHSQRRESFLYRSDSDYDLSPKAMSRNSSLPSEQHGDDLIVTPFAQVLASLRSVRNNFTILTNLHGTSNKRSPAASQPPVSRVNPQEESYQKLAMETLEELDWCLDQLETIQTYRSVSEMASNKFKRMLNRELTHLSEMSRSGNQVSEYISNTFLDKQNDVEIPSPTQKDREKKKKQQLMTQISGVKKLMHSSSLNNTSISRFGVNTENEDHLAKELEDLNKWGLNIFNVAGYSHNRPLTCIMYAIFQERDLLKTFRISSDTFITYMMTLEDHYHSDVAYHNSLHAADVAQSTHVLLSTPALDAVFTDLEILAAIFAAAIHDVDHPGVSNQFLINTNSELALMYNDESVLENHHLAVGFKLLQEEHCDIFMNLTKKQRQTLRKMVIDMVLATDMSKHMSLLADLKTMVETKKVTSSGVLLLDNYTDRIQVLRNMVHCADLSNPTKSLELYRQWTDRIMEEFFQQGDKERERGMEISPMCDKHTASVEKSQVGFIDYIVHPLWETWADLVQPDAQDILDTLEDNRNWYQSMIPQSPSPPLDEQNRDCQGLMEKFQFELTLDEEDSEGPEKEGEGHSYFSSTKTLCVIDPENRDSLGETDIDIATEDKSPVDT
Cytochrome P450 2D6 (Homo sapiens), sequence (P10635 whole entry, looked up): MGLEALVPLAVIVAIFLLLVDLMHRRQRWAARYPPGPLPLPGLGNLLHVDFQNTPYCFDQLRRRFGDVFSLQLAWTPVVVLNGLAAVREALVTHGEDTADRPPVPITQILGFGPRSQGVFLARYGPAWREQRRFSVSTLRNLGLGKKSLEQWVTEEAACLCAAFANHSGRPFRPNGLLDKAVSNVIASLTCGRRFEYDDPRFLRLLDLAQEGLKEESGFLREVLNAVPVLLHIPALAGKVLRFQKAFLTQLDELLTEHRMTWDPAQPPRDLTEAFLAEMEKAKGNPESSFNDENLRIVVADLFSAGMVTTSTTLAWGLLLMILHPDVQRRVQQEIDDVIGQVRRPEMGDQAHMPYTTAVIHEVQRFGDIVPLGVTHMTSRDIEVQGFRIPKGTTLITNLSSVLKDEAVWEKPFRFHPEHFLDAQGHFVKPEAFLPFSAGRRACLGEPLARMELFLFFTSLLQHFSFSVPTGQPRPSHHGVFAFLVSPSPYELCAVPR

SMILES | Potency [1] | Potency [2] | activity change, negative = inhibition [3] | Potency [4] | Potency [5] | Potency [6] | Potency [7] | Potency [8] | Potency [9] | Potency [10] | activity change, negative = inhibition [11] | max response [11, 19] | max response [11, 20] | Potency [12] | Potency [13] | Potency [14] | activity change, negative = inhibition [15] | activity, negative = inhibition [16] | Potency [17] | Potency [18]
COc1cccc(-c2ccc3ncnc(NCCc4c[nH]c5ccc(OC)cc45)c3c2)c1 | > 11.4 µM (inactive) | 3.98 µM (active) | -6.66% (inactive) | > 46 µM (inactive) | > 46 µM (inactive) | inactive | 1.26 µM (active) | inactive | 2.51 µM (active) | 3.16 µM (active) | -3.93% (inactive) | -24.6% | -27.9% | 5.01 µM (active) | 3.98 µM (active) | inactive |  |  |  | 
CC(=O)NCCNc1ncnc2ccc(-c3ccccc3C)cc12 | > 11.4 µM (inactive) | 0.631 µM (active) | -4.6% (inactive) | > 46 µM (inactive) | > 46 µM (inactive) |  |  | inactive |  |  | 3.95% (inactive) | 28.7% | 28.3% | 15.8 µM (active) | 12.6 µM (active) | inactive | 28% (inactive) | -8.49% (inactive) | inactive | 
Cc1ccccc1-c1ccc2ncnc(N3CCN(C)CC3)c2c1 | > 11.4 µM (inactive) | 3.16 µM (active) | -10.1% (inactive) | > 46 µM (inactive) | > 46 µM (inactive) |  | 3.98 µM (active) | inactive |  |  | -2.02% (inactive) | 10.5% | -2.94% |  | 31.6 µM (active) | inactive | 25.8% (inactive) | -2.42% (inactive) | inactive | inactive
CN1CCN(c2ncnc3ccc(-c4cccc(NS(C)(=O)=O)c4)cc23)CC1 | > 11.4 µM (inactive) | 25.1 µM (active) |  | > 46 µM (inactive) | > 46 µM (inactive) |  |  | inactive |  |  | -4.99% (inactive) | -11.5% | -16% | 6.31 µM (active) | 7.94 µM (active) | inactive |  | -16.1% (inactive) | inactive | 
COc1cccc(Cn2c(=O)c(-c3ccc(F)cc3)nc3cnc(N4CCNCC4)nc32)c1 |  | 25.1 µM (active) |  | > 9.22 µM (inactive) | > 46 µM (inactive) | inactive |  | inactive |  |  | -5.11% (inactive) | 2.95% | 0.893% | inactive | inactive |  |  |  |  | inactive
COCCn1c(=O)c(-c2ccccc2)nc2cnc(Nc3cccc(OC)c3)nc21 | > 11.4 µM (inactive) | 3.98 µM (active) | -5.93% (inactive) | > 9.22 µM (inactive) | > 46 µM (inactive) |  |  |  |  |  | 1.38% (inactive) | -0.938% | 0.127% | inactive | inactive | inactive |  | -18.3% (inactive) | inactive | 
